Molecules are shown by their SMILES. Calls of active or inactive are those of the source. Rule for the calls: active = hit-call score of the fitted dose curve at least 0.9, where 1 is the maximum; inactive = score below 0.9.

This passage reports outcome results from PubChem BioAssay (EPA / NIEHS).

The nature of the first test: ATG_TCF_b_cat_CIS: Attagene CIS-FACTORIAL HepG2 Assay for human T-Cell-Factor with beta-catenin (TCF/b-cat) (AID 2282965). To be noted: HepG2 TCF/beta-catenin cis-reporter transcription, actives raise or lower the signal. The essentials: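 In this cis-format system, transfected HepG2 cells report endogenous transcription factor activity. Readout after 24 h exposure is reporter transcript abundance from RT-PCR and capillary electrophoresis, analysed for gain or loss of signal versus DMSO.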
With `CC(C)(C)N`, the compound was classed as inactive.

In the case of `CCC(C)N` (configuration not stated), the outcome was inactive.

Regarding `CC1=CC(C)C(C=O)CC1` (configuration not stated), the result was inactive.

Consider `COc1cc(C)ccc1O`, for which the compound was called inactive.

Turning to `C[Si]1(C)O[Si](C)(C)O[Si](C)(C)O[Si](C)(C)O[Si](C)(C)O1`, the result was inactive.

Take `CC(C)C(=O)OCCOc1ccccc1`: the outcome was inactive.

Turning to `CCCCOCCOC(=O)COc1ccc(Cl)cc1Cl`, the compound was called inactive.

As for `CC(C)c1ccc2ncccc2c1`, the compound was classed as inactive.

On to `CCCCCC1=CCCC1=O`, for which the compound was classed as inactive.

Another test in a line: ATG_TAL_CIS: Attagene CIS-FACTORIAL HepG2 Assay for human TAL Basal Promoter (AID 2282966).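 Note: background control endpoint measuring basal TAL promoter reporter mRNA not a specific factor.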 The following applies: HepG2 Attagene cis-factorial TAL promoter reporter; actives raise or lower the signal. The essentials: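 HepG2, transient MRTU transfection, 24 h compound exposure; RNA → oligo(dT) RT → PCR → 6-FAM primer extension → HpaI digest → CE fluorescence. Bidirectional curve fit vs DMSO. Background-control readout.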
Regarding `Cc1c(C(=O)c2c[nH]n(C)c2=O)ccc(S(C)(=O)=O)c1C1=NOCC1`, the outcome was inactive.

On to `CC(=O)OC(C)c1ccccc1` (configuration not stated), for which the call was inactive.

As for `O=S(=O)(O)c1ccc(Nc2nc(Nc3ccc(C=Cc4ccc(Nc5nc(Nc6ccc(S(=O)(=O)O)cc6)nc(N(CCO)CCO)n5)cc4S(=O)(=O)O)c(S(=O)(=O)O)c3)nc(N(CCO)CCO)n2)cc1`, the result was inactive.

Regarding `Clc1cccnc1`, the call was inactive.

Consider `Nc1cccc(N)n1`, for which the compound was classed as inactive.

On to `CC(C)=NNC(N)=S`, for which the result was inactive.

Turning to `C/C=C/C=C/CCCCCCCO`, the outcome was inactive.

Turning to `[Cl][Sc]([Cl])[Cl]`, the compound was classed as inactive.

Consider `NC(=O)Nc1ccccc1`, for which the call was inactive.

With `CC12CCC(CC1)C(C)(C)O2`, the outcome was inactive.

As for `CC1(C)CC(O)CC(C)(C)N1[O]`, the compound was called inactive.

Turning to `Cc1cc(=O)[nH]c(=O)[nH]1`, the compound was called inactive.

For the compound `CC(C)(CO)C(O)C(=O)NCCCO` (configuration not stated), the compound was classed as inactive.

Consider `CC1(C)[C@@H]2CC[C@@]1(C)C(=O)C2`, for which the outcome was inactive.

As to `N#CC1(N)CCCCC1`, the call was inactive.

Turning to `CC(=O)c1ccc(S(=O)(=O)NC(=O)NC2CCCCC2)cc1`, the outcome was inactive.

With `CC1=CP(=O)(c2ccccc2)CC1` (configuration not stated), the compound was called inactive.

As for `CCOC(=O)OC(=O)OCC`, the result was inactive.
